Inconclusive results are not listed. Calls of active or inactive are those of the source. Unless noted, calls follow the shape of the dose curve; as a rule, active = well fitted curve in the direction sought with a large enough effect in the repeat runs; inconclusive = weak or mixed curves; inactive = no such curve, though single readings can be large; an effect the other way counts as inactive or inconclusive.
Legend:
[1] = qHTS assay to identify small molecule agonists of the peroxisome proliferator-activated receptor delta (PPARd) signaling pathway - cell viability counter screen (AID 743211); also: nearly all actives have a fitted effect of over 55% in size; also: potency is read from the fitted curve at half-maximal effect
Summary of the method: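 PPARd-bla HEK293H cells (UAS-beta-lactamase reporter) were treated with compounds for 17 h at 37 C. Viability was then read in the same wells by CellTiter-Glo luminescence after 30 min at room temperature.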

[2] = target: Peroxisome proliferator-activated receptor delta (Homo sapiens) (UniProt Q03181); test: qHTS assay to identify small molecule agonists of the peroxisome proliferator-activated receptor delta (PPARd) signaling pathway (AID 743212; calls by dose curve)
Peroxisome proliferator-activated receptor delta (Homo sapiens), sequence (Q03181 whole entry, looked up): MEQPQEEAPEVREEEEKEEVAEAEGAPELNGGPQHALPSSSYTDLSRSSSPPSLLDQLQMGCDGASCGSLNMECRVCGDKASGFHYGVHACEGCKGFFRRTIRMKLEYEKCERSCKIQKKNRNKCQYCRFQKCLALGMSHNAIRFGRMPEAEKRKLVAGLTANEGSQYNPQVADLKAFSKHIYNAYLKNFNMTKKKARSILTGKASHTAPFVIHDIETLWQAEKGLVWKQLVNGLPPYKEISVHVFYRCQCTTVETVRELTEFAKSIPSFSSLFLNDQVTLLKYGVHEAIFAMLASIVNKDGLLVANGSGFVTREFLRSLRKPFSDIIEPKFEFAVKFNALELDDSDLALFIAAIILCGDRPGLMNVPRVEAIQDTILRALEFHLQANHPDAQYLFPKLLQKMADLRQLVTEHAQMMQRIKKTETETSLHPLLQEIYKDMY
Summary of the method: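 GeneBLAzer PPARd UAS-bla HEK293H cells (beta-lactamase reporter under UAS control), plated and rested 5 h at 37 C, then exposed to compounds in DMSO at 37 C; LiveBLAzer B/G FRET substrate added, 2 h room temperature, fluorescence read.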

[3] = target: Peroxisome proliferator-activated receptor delta (Homo sapiens) (UniProt Q03181); test: qHTS assay to identify small molecule antagonists of the peroxisome proliferator-activated receptor delta (PPARd) signaling pathway (AID 743215; active = well fitted inhibition curve with a large enough effect in the signal ratio in the repeat runs, not every such curve was filed as active; the % refers to the signal ratio;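 also: cells stimulated with agonist L165041 at 300 nM final during compound exposure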; also: potency is read from the fitted curve at half-maximal effect)
Summary of the method: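 PPARd UAS-bla HEK293H cells were pre-incubated 5 h at 37 C, then given test compounds in DMSO plus agonist L165041 (300 nM final). After 17 h at 37 C, beta-lactamase FRET substrate was added; fluorescence read after 2 h at room temperature.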

[4] = qHTS assay to identify small molecule agonists of the farnesoid-X-receptor (FXR) signaling pathway - cell viability counter screen (AID 743218); also: nearly all actives have a fitted effect of over 45% in size; also: potency is read from the fitted curve at half-maximal effect
Summary of the method: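 FXR-UAS-bla HEK 293T cells, plated 5 h at 37 C, were exposed to compounds for 16 h at 37 C. CellTiter-Glo was then added to the same wells as the bla readout; luminescence read after 30 min at room temperature.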

[5] = qHTS assay to identify small molecule antagonists of the farnesoid-X-receptor (FXR) signaling pathway - cell viability counter screen (AID 743221; active = well fitted cell-killing curve with a large enough effect in the repeat runs, not every such curve was filed as active; also: nearly all actives have a fitted effect of over 50% in size; also: potency is read from the fitted curve at half-maximal effect)
Summary of the method: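 FXR-UAS-bla HEK 293T cells were treated with test compounds plus chenodeoxycholic acid (50 uM final) for 16 h at 37 C. Cell viability in the same wells was then read as CellTiter-Glo luminescence after 30 min at room temperature.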

[6] = qHTS assay to identify small molecule agonists of the vitamin D receptor (VDR) signaling pathway - cell viability counter screen (AID 743224); also: nearly all actives have a fitted effect of over 50% in size; also: potency is read from the fitted curve at half-maximal effect
Summary of the method: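 VDR-bla cells were preincubated 4 h at 37C/5% CO2, then exposed to compounds for 16 h. After the 2 h room-temperature bla FRET read, CellTiter-Glo was added to the same wells and luminescence read after 30 min.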

[7] = qHTS assay to identify small molecule antagonists of the vitamin D receptor (VDR) signaling pathway - cell viability counter screen (AID 743225); also: nearly all actives have a fitted effect of over 50% in size; also: potency is read from the fitted curve at half-maximal effect
Summary of the method: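 VDR-bla HEK 293T cells, 4 h pre-incubation at 37C, then compound plus 1-alpha,25-dihydroxyvitamin D3 (3 nM final) for 16 h. After the beta-lactamase FRET read, CellTiter-Glo was added to the same wells; luminescence after 30 min at room temperature.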

[8] = qHTS assay to identify small molecule agonists of the NFkB signaling pathway - cell viability counter screen (AID 1159515; calls by dose curve; also: nearly all actives have a fitted effect of over 55% in size; also: potency is read from the fitted curve at half-maximal effect)
Summary of the method: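 NFkB-bla ME-180 cells, 2,000/well, were plated overnight at 37 C, 5% CO2, then exposed to compounds in DMSO for 5 hr. After the bla FRET read, CellTiter-Glo was added to the same wells; luminescence was read after 30 min at room temperature.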

[9] = qHTS assay to identify small molecule agonists of the endoplasmic reticulum stress response signaling pathway - cell viability counter screen (AID 1159517; calls by dose curve; also: nearly all actives have a fitted effect of over 50% in size; also: potency is read from the fitted curve at half-maximal effect)
Summary of the method: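 Luminescence readout: CellTiter-Glo, 30 min RT, same wells as the ESRE-bla reporter read. HeLa ESRE-bla, 1,500 cells/well, o/n 37 C; cpd 5 hr 37 C/5% CO2.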

[10] = qHTS assay to identify small molecule antagonists of the retinoid-related orphan receptor gamma (ROR-gamma) signaling pathway - cell viability counter screen (AID 1159520); also: nearly all actives have a fitted effect of over 50% in size; also: potency is read from the fitted curve at half-maximal effect
Summary of the method: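 Tet-on ROR gamma CHO cells (1,000/well) were plated 4 hr, given compounds in DMSO for 2 hr at 37 C, then induced with 1 uM final doxycycline for 16 hr. Viability was read as ATP by CellTiter-Glo luminescence after 30 min.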

[11] = target: Nuclear receptor ROR-gamma (Homo sapiens) (UniProt P51449); test: qHTS assay to identify small molecule antagonists of the retinoid-related orphan receptor gamma (ROR-gamma) signaling pathway (AID 1159521; also: nearly all actives have a fitted effect of over 50% in size; also: potency is read from the fitted curve at half-maximal effect)
Summary of the method: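 Tet-on RORγ CHO cells carrying a ROR response element–luciferase reporter were pretreated with compounds for 2 h, then induced with 1 uM (final) doxycycline hyclate for 16 h at 37 C. Antagonism was read as decreased ONE-Glo luminescence.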

[12] = qHTS assay to identify small molecule agonists of the AP-1 signaling pathway - cell viability counter screen (AID 1159525; calls by dose curve; also: nearly all actives have a fitted effect of over 55% in size; also: potency is read from the fitted curve at half-maximal effect)
Summary of the method: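 ME-180 AP-1-bla, 2500 cells/well, Opti-MEM + 0.5% dialyzed FBS; overnight 37 °C; cpd 15-pt titration, 5 h 37 °C; CellTiter-Glo 30 min RT; luminescence read; normalised to TOAB and DMSO controls.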

[13] = qHTS assay to identify small molecule antagonists of the peroxisome proliferator-activated receptor delta (PPARd) signaling pathway - cell viability counter screen (AID 743213); also: nearly all actives have a fitted effect of over 50% in size; also: potency is read from the fitted curve at half-maximal effect
Summary of the method: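 HEK293H PPARd UAS-bla cells, 5 h pre-incubation, compound + L165041 300 nM final, 17 h 37 C; B/G FRET substrate 2 h RT; then CellTiter-Glo 30 min RT, luminescence.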

[14] = target: Bile acid receptor (Homo sapiens) (UniProt Q96RI1); test: qHTS assay to identify small molecule antagonists of the farnesoid-X-receptor (FXR) signaling pathway (AID 743217; active = well fitted inhibition curve with a large enough effect in the signal ratio in the repeat runs, not every such curve was filed as active; the % refers to the signal ratio; also: potency is read from the fitted curve at half-maximal effect)
Bile acid receptor (Homo sapiens), sequence (Q96RI1 whole entry, looked up): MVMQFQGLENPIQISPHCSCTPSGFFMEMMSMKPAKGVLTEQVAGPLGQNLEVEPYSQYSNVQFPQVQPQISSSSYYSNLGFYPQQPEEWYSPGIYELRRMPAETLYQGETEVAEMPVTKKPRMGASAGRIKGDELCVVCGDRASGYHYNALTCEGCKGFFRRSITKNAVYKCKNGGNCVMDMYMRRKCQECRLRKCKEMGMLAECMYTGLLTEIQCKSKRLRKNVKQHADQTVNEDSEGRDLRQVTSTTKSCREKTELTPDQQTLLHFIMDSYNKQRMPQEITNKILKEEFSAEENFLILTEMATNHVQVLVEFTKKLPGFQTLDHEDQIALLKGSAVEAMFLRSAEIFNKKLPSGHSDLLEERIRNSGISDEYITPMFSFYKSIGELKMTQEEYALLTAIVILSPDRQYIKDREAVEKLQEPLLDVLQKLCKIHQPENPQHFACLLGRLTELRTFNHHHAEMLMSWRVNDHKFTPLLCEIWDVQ
Summary of the method: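 FXR-UAS-bla HEK 293T cells pre-incubated 5 h at 37 °C, then exposed to compounds with chenodeoxycholic acid (50 uM final) for 16 h at 37 °C. Beta-lactamase reporter read by LiveBLAzer B/G FRET substrate fluorescence after 2 h at room temperature.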

[15] = target: Bile acid receptor (Homo sapiens) (UniProt Q96RI1); test: qHTS assay to identify small molecule agonists of the farnesoid-X-receptor (FXR) signaling pathway (AID 743220; active = well fitted activation curve with a large enough effect in the signal ratio in the repeat runs, not every such curve was filed as active; the % refers to the signal ratio)
Summary of the method: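 Beta-lactamase reporter under UAS control in GeneBLAzer FXR HEK 293T cells (5000/well) measured with LiveBLAzer FRET substrate after 2 h at room temperature. Compound exposure lasted 16 h at 37C.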

[16] = target: Vitamin D3 receptor (Homo sapiens) (UniProt P11473); test: qHTS assay to identify small molecule antagonists of the vitamin D receptor (VDR) signaling pathway (AID 743223; active = well fitted inhibition curve with a large enough effect in the signal ratio in the repeat runs, not every such curve was filed as active; the % refers to the signal ratio; also: potency is read from the fitted curve at half-maximal effect)
Vitamin D3 receptor (Homo sapiens), sequence (P11473 whole entry, looked up): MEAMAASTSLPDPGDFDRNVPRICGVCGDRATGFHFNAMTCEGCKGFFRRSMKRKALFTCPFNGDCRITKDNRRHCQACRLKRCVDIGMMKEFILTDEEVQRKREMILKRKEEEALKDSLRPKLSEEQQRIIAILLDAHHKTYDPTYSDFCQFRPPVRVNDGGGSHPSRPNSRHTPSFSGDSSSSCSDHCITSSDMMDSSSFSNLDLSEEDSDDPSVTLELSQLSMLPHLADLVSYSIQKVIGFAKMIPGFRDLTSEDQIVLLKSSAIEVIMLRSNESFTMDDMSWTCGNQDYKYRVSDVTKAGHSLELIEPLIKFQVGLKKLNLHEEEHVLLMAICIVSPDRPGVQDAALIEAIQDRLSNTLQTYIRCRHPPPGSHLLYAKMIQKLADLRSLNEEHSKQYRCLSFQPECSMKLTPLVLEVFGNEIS
Summary of the method: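 VDR-bla cells were plated, incubated 4 h at 37C, then given compound and 1alpha,25-dihydroxyvitamin D3 (3 nM final). After 16 h at 37C, LiveBLAzer B/G FRET substrate was added for 2 h at room temperature and fluorescence read.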

[17] = target: Retinoic acid receptor RXR-alpha (Homo sapiens) (UniProt P19793); test: qHTS assay to identify small molecule agonists of the RXR signaling pathway (AID 1159527; calls by dose curve; also: nearly all actives have a fitted effect of over 35% in size; also: potency is read from the fitted curve at half-maximal effect)
Retinoic acid receptor RXR-alpha (Homo sapiens), sequence (P19793 whole entry, looked up): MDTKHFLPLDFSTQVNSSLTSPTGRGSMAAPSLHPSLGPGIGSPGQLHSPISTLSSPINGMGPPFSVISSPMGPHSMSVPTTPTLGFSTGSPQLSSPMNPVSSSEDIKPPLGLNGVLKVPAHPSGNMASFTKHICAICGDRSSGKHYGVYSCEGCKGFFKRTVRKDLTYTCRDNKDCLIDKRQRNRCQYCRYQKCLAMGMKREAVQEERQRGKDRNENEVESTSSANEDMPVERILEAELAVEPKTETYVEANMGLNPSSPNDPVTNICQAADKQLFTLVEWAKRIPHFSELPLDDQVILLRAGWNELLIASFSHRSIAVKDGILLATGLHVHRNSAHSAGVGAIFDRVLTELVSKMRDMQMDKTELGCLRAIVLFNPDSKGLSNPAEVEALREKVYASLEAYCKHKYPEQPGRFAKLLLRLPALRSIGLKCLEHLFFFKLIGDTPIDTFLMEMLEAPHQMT
Summary of the method: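 GeneBLAzer RXR-alpha-UAS-bla HEK 293T cells in medium with 2% charcoal-stripped FBS, pre-incubated 5 hr at 37 C, then exposed to compounds 16 hr. Beta-lactamase reporter read by FRET substrate, 2 hr room temperature, 460/530 nm emission.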

[18] = target: Vitamin D3 receptor (Homo sapiens) (UniProt P11473); test: qHTS assay to identify small molecule agonists of the vitamin D receptor (VDR) signaling pathway (AID 743222; calls by dose curve)
Summary of the method: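 VDR-bla cells were plated 4 h at 37C/5% CO2, then exposed to compounds in DMSO for 16 h. After LiveBLAzer B/G FRET substrate addition and 2 h at room temperature, beta-lactamase reporter fluorescence was read.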

Measured: Potency

Cc1[nH]nc2c1N=C(c1ccccc1Cl)c1cc([N+](=O)[O-])ccc1N2
active: [1] 5.49 µM | [3] 24.5 µM | [4] 24.5 µM | [6] 5.49 µM | [7] 21.9 µM | [9] 43.6 µM | [10] 54.5 µM | [11] 21.7 µM | [12] 30.9 µM
inactive: [2] | [5] | [8]

CCCCCCCCn1sc(Cl)c(Cl)c1=O
active: [1] 3.09 µM | [13] 3.89 µM | [14] 43.6 µM | [4] 4.36 µM | [7] 6.92 µM | [8] 9.77 µM | [9] 3.47 µM | [10] 2.73 µM | [11] 4.86 µM | [12] 19.5 µM

Cc1ccc2oc(CN(Cc3ccccc3)C(=O)Nc3c(F)cc(F)cc3F)c(-c3ccc(Cl)cc3)c2c1
active: [11] 14.9 µM
not listed: [2] | [3] | [14] | [18]
inactive: all other assays above

CCCCCCCC[P+](CCCCCCCC)(CCCCCCCC)CCCCCCCC
active: [1] 5.46 µM | [13] 7.71 µM | [4] 8.65 µM | [5] 17.3 µM | [16] 19.4 µM | [6] 3.45 µM | [7] 13.7 µM | [8] 5.46 µM | [9] 13.7 µM | [10] 6.82 µM | [11] 1.71 µM | [12] 12.2 µM

Nc1ccc2c3c(cccc13)-c1ccccc1-2
active: [1] 55.5 µM | [13] 49.5 µM
inactive: [5] | [8] | [9] | [10] | [11] | [12]

OCCN1CCN(CC/C=C2/c3ccccc3Sc3ccc(C(F)(F)F)cc32)CC1
inactive: [15]
active: [1] 26.6 µM | [13] 23.7 µM | [4] 26.6 µM | [5] 23.7 µM | [7] 23.9 µM | [8] 26.8 µM | [9] 23.9 µM | [10] 29.8 µM | [11] 26.6 µM | [12] 23.9 µM

O=S1(=O)CC(Cl)(Cl)C(Cl)(Cl)C1
active: [1] 3.09 µM | [13] 3.89 µM | [4] 5.49 µM | [5] 9.77 µM | [16] 1.74 µM | [6] 2.19 µM | [7] 4.36 µM | [8] 5.49 µM | [9] 4.9 µM | [10] 6.11 µM | [11] 2.17 µM | [12] 4.9 µM
inactive: [18]

COc1cc(/C=C/C(=O)O[C@H]2CC[C@]34C[C@]35CC[C@]3(C)[C@@H]([C@H](C)CCC=C(C)C)CC[C@@]3(C)[C@@H]5CC[C@H]4C2(C)C)ccc1O
not listed: [18]
inactive: all other assays above

CC1=NC(C)OC1C (centres undefined)
not listed: [2] | [3] | [14] | [15] | [16] | [18]
inactive: all other assays above

CC(C)CCCCCCCCCCCCCCC(=O)O
inactive: [13] | [3] | [4] | [5] | [7] | [8] | [9]
active: [10] 68.6 µM | [11] 54.5 µM | [12] 24.5 µM | [17] 11 µM

O=c1[nH]sc2ccccc12
inactive: [18]
active: [1] 17.4 µM | [13] 17.4 µM | [4] 49 µM | [5] 49 µM | [8] 49 µM | [9] 54.9 µM | [10] 21.7 µM | [11] 17.2 µM | [12] 34.7 µM

Cc1cc(O)c2ccccc2c1O
active: [1] 10.6 µM | [13] 10.6 µM | [3] 10.6 µM | [14] 16.8 µM | [4] 13.3 µM | [5] 23.7 µM | [6] 7.5 µM | [7] 13.4 µM | [8] 13.4 µM | [9] 16.9 µM | [10] 7.5 µM | [11] 11.9 µM | [12] 10.7 µM

CCCC(c1cc(C(C)(C)C)c(O)cc1C)c1cc(C(C)(C)C)c(O)cc1C
active: [1] 11.1 µM | [13] 19.7 µM | [4] 12.5 µM | [6] 7.86 µM | [7] 14 µM | [8] 11.1 µM | [9] 22.1 µM | [10] 15.5 µM | [11] 13.9 µM | [12] 7 µM

CCCCCCCC[N+](CCCCCCCC)(CCCCCCCC)CCCCCCCC
active: [1] 6.15 µM | [13] 6.9 µM | [5] 21.8 µM | [6] 8.69 µM | [7] 7.75 µM | [8] 24.5 µM | [9] 43.6 µM | [10] 8.62 µM | [11] 6.1 µM | [12] 15.5 µM

O=C1C=CC(=O)N1c1ccc(Cc2ccc(N3C(=O)C=CC3=O)cc2)cc1
inactive: [2]
active: [1] 38.9 µM | [13] 34.7 µM | [6] 17.4 µM | [7] 21.9 µM | [8] 24.5 µM | [9] 34.7 µM | [10] 15.4 µM | [11] 8.63 µM | [12] 24.5 µM

N=C1C=CC(=C(c2ccc(N)cc2)c2ccc(N)cc2)C=C1
active: [10] 13.7 µM | [11] 15.4 µM
inactive: [2] | [5] | [8] | [9] | [12]

O=C(NO)C1(NS(=O)(=O)c2ccc(Oc3ccc(F)cc3)cc2)CCOCC1
not listed: [14] | [15] | [17] | [18]
inactive: all other assays above

From PubChem BioAssay (Tox21)
